Experimental data as given in PubChem BioAssay (Tox21).
Active and inactive are the calls of the source. A call without a number means that no potency is given here. Calls come from the whole dose curve; as a rule, active = well fitted activation curve with a large enough effect in the repeat runs; inconclusive = weak or mixed curves; inactive = flat fitted curve, though single readings scatter.

Experiment: A CellTox Green Cytotoxicity Assay to monitor cytotoxicity in HEK293 cells - 0 hour (AID 1224869); note: nearly all actives have a fitted effect of over 50% in size
Settings: CellTox Green fluorescence; series mostly up to 76.8 µM
Excerpt: National Center for Advancing Translational Sciences [NCATS]
NIH Chemical Genomics Center [NCGC]
U.S. Environmental Protection Agency [EPA]
National Institutes of Environmental Health Sciences [NIEHS]
National Toxicology Program [NTP]
Cell-based models are critical for drug discovery. Determining the natural cytotoxic effects resulting from test compounds is an essential research activity. A CellTox Green Cytotoxicity Assay to monitor cytotoxicity in real time of continues cell culture during 40 hours of the compound treatment was used to screen Tox21 10K library compounds in Hek293 cells. CellTox Green Cytotoxicity Assay is a nonlytic, homogeneous, biofluorescent method to measure cytotoxicity in cell culture after experimental manipulation. The assay system uses a proprietary asymmetric cyanine dye that is excluded from viable cells but preferentially stains the dead cell's DNA. […] Viable cells produce no appreciable increases in fluorescence. Therefore, the fluorescence signal produced by the binding interaction with dead cell DNA is proportional to cytotoxicity.
The mixture of Hek293 cell suspension and reagents were dispensed at 600cells/6 ul/well in 1536-well tissue culture treated black solid bottom plates using a Multidrop dispenser. After the assay plates were incubated at a 37 C/5% CO2 incubator for 5 hours, 23 nL of compounds dissolved in DMSO, positive and negative controls was transferred to the assay plate by a pintool work station. The plates were incubated at 37 C for 40 hours. The fluorescence intensity were measured at 0h, 8h, 16h, 24h, 32h and 40h time points using ViewLux plate reader during compound treatment.
Potency is the fitted concentration of half-maximal effect.

Structure (SMILES)	Potency
C[C@H](CS)C(=O)N1CCC[C@H]1C(=O)O	inactive
NC(=O)CCCCC(N)=O	inactive
Cc1ccc(Nc2c(F)cccc2Cl)c(CC(=O)O)c1	inactive
O=C(c1ccccc1)C1CCC1	38.9 µM (active)
COc1ccc(-n2nc(C(F)F)cc2-c2ccc(S(C)=O)cc2)cc1 (stereo not given)	inactive
CC1CCCO1 (stereo not given)	inactive
CC1CCCC(=O)C1=O (stereo not given)	inactive
CCc1ccc(C)cc1	inactive
Cc1ccc(Cl)cc1N	inactive
CNC1CCCN(c2c(F)cc3c(=O)c(C(=O)O)cn(C4CC4)c3c2OC)C1 (stereo not given)	inactive
Cc1cccc(C)c1NC(=O)c1cc(S(N)(=O)=O)c(Cl)cc1O	inactive
CNCc1ccc(NC(=O)c2c[nH]c3c2C(=O)CCC3)cc1	inactive
O=C(O)CCC(=O)OC[C@@H](NC(=O)C(Cl)Cl)[C@H](O)c1ccc([N+](=O)[O-])cc1	inactive
CCOC(=O)c1ccc(NC(=O)CN2CCCCC2)cc1	inactive
O=C(NC(Cc1cc(=O)[nH]c2ccccc12)C(=O)O)c1ccc(Cl)cc1 (stereo not given)	inactive
COc1cc(NC(C)CCCN)c2ncccc2c1 (stereo not given)	inactive
O=C(O)CN1C(=O)c2cccc3cccc(c23)C1=O	inactive
SCCc1cnccn1	inactive
CCN(CC)C(=O)N1CCN(C)CC1	inactive
O=C1[C@@H]2[C@H]3CC[C@H](C3)[C@@H]2C(=O)N1CCCCN1CCN(c2ncccn2)CC1	inactive

Structure (SMILES)	Potency
CC(CN(CCN(CC(C)OCCO)CC(C)OCCO)CC(C)OCCO)OCCO (stereo not given)	inactive
NC(=O)c1ccccc1[N+](=O)[O-]	inactive
O=S(=O)(Cl)c1c(Cl)cccc1Cl	inactive
COC(=O)Nc1nc2ccc(C(=O)C3CC3)cc2[nH]1	inactive
CN1C(CSCC(F)(F)F)Nc2cc(Cl)c(S(N)(=O)=O)cc2S1(=O)=O (stereo not given)	inactive
COc1cc(C(C)=O)ccc1OCCCN1CCC(c2noc3cc(F)ccc23)CC1	inactive
O=C1OC[C@H](Cc2cccc(O)c2)[C@H]1Cc1cccc(O)c1	inactive
CCCCCC	inactive
CC1CCc2nccnc21 (stereo not given)	inactive
CC(C)C1CCC(C(=O)N[C@H](Cc2ccccc2)C(=O)O)CC1 (stereo not given in full)	inactive
O=C(/C=C/c1ccc([N+](=O)[O-])cc1)c1ccccc1	inactive
CC(=O)NCCO	inactive
CS(=O)(=O)c1ccc([C@@H](C[C@H]2CCC(=O)C2)C(=O)Nc2cnccn2)cc1Cl	inactive
CN=C(N)NC(=O)Nc1c(C)cccc1C	inactive
COc1ccc(CCN(C)CCCN2CCc3cc(OC)c(OC)cc3CC2=O)cc1OC	inactive
CC(=O)C(=O)CC(C)C	inactive
CCCCOC(=O)CCCCC(=O)OCCCC	inactive
CC(=O)OCCC(C)CC(C)(C)C (stereo not given)	inactive
Cc1cc(CCC(=O)OCCOCCOCCOC(=O)CCc2cc(C)c(O)c(C(C)(C)C)c2)cc(C(C)(C)C)c1O	inactive
O=C(O)CO	inactive
